Bioassay records (PubChem BioAssay)
Compounds with a hit are over-represented: about 10% of the library has one in this group of screens.
CtBP-E1A inh: CtBP/E1A binding inhibition; AlphaScreen GST-E1A/His-CtBP binding, 1536-well; active compounds read low; activity change, % (concentration not given with the values); 0.49% of 340,000 active; AID 651724; in the data active means activity change below about -65%; inconclusive means mostly about -30% to -63%
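Steps: dispense buffer (Tris pH 8.0, NaCl 300 mM, TCEP 1 mM, BSA, Tween 20); add 5X protein mix (GST-E1A, His-CtBP, 125 nM each); pin 23 nL compound; 2 h at 37 °C, dark; add 5X beads (50 ug/mL); 1 h; read.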
G9a block: G9a (human) methyltransferase inhibition; G9a H3K9 monomethylation, AlphaScreen, 2 h; Potency, µM (top dose mostly 102 µM), most hits filed as inhibitors; 8.8% of 350,000 active; AID 504332; further: nearly all actives have a fitted effect of over 75% in size
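AlphaScreen detection with an anti-monomethyl H3K9 antibody quantified product after a 2 h room-temperature reaction containing 500 nM biotinylated H3K9 peptide, 20 µM SAM and 20 nM enzyme, which had been preincubated 15 min with compound.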
BAZ2B inh: blocks human BAZ2B. AlphaScreen BAZ2B-H3K14Ac peptide displacement. Potency, µM (highest dose often 114 µM), actives largely listed as inhibitors. 4.4% of 360,000 active; further: nearly all actives have a fitted effect of over 60% in size
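In this displacement format the biotinylated H3(5-23) peptide acetylated at Lys14 serves as ligand at 50 nM, with BAZ2B at 50 nM in PBS pH 7.4 containing 0.01% Tween-20. Donor and acceptor beads are 10 ug/mL final.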
Six1-Eya2 blk: Six1/Eya2 interaction inhibition; AlphaScreen GST-Six1/His-Eya2 binding, biochemical; active compounds read low; 0.56% of 360,000 active; activity change, % (concentration not given with the values); Q15475+O00167; in the data active means activity change below about -65%; inconclusive means mostly about -30% to -63%
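Homogeneous AlphaScreen proximity assay pairing GST-Six1 with His-tagged Eya2 (added as 5X mix: 250 nM and 500 nM) in 50 mM Tris pH 8.0, 300 mM NaCl, 1 mM TCEP. Glutathione donor and nickel acceptor beads; 1 h, 37 °C, dark.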
JMJD2A Tudor inh: blocks the human JMJD2A Tudor domain. 4.4% of 390,000 active. O75164. Potency, µM (titrated, usually from 114 µM), actives largely listed as inhibitors. AID 504339. AlphaScreen JMJD2A-Tudor / H3K4me3 peptide binding; further: nearly all actives have a fitted effect of over 50% in size
HP1b chromo inh: blocks HP1-beta chromodomain binding to methylated histone tails; P83916; AlphaScreen HP1-beta / biotin-H3K9me3 peptide binding; Potency, µM (doses to about 114 µM), hits mostly inhibitors; 0.56% of 390,000 active; further: nearly all actives have a fitted effect of over 70% in size
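HP1-beta protein (50 nM final) preincubated 30 min at room temperature with biotinylated H3(1-18)K9me3 peptide (50 nM) in PBS pH 7.4, 0.01% Tween-20, then compound added for 30 min. AlphaScreen streptavidin donor/nickel chelate acceptor beads (10 ug/mL final), 30 min dark, luminescence read.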
A number is an active result; – = inactive; ? = inconclusive; · = no result given; ! = not confirmed by another sample; [ ] = another dose, or the depositor's remark. Unless noted, the call rests on the fitted dose curve; in most records, active means well fitted inhibition curve with a large enough effect; inconclusive means small, poorly fitted or top-dose-only effect; inactive means no such curve, though single readings can be large or run the other way.

SMILES | CtBP-E1A inh | G9a block | BAZ2B inh | Six1-Eya2 blk | JMJD2A Tudor inh | HP1b chromo inh
CCc1ccc2cc3c(cc2n1)C(=O)c1ccccc1-3 | – | · | · | – | · | ·
Cc1ccc(-c2nn(CC(=O)Nc3cccc(C(F)(F)F)c3)c(=O)c3ccccc23)cc1 | · | – | – | · | – | –
CCN(CC)C(=O)C1CCCN(Cc2ccc(N(C)C)cc2)C1 (configuration not stated) | – | 14µM | 32µM | – | 45µM | ?
CC(=O)N1CCc2cc(C(=O)CN3CCCN(Cc4ccc(F)cc4)C3)ccc21 | · | 45µM | – | · | · | ·
COc1ccc2o/c(=N\O)c(C(=O)Nc3ccccc3OC)cc2c1 | – | 1.6µM | – | – | – | –
COc1cc(C(=O)NC2CCCc3ccccc32)cc(OC)c1OC (configuration not stated) | – | – | – | – | – | –
COc1ccc2[nH]c(=O)c(CN(CCN3CCCC3)C(=O)Nc3ccccc3Cl)cc2c1 | – | 50µM | – | – | – | –
COc1cc2ncnc(NCc3ccccc3)c2cc1OC | – | 70.8µM | – | – | –[11.4 µM] | –
CCOC(=O)N1CCCN(/[N+]([O-])=N/Oc2ccc([N+](=O)[O-])cc2[N+](=O)[O-])CC1 | · | · | · | · | – | –
COc1ccc2c(c1)[nH]c1c(=O)n(/N=C/c3ccc(OC)c(CN4CCCC4)c3)cnc12 | – | –[12.7 µM] | – | – | –[11.4 µM] | –
O=C(OCC#CCSc1nnc(-c2cccc3ccccc23)o1)C1CC1 | · | · | · | · | – | ·
O=[N+]([O-])c1ccc(/C=N/n2c(-c3cccnc3)n[nH]c2=S)cc1 | – | – | – | – | 8.91µM | –
Cc1cc(F)ccc1NC(=O)CCS(=O)(=O)c1ccc2c(c1)NC(=O)CO2 | · | – | – | · | – | –
CN(Cc1ccccc1)C(=O)Nc1c(Cl)cccc1Cl | – | · | · | – | · | ·
C#CCOCCOCCOCCNc1nc(N2CCN(C(=O)[C@H]([C@@H](C)CC)n3cc([C@@H](N)CO)nn3)CC2)nc(N2CCN(C(=O)[C@H](Cc3cc4ccccc4[nH]3)n3cc([C@@H](N)C(C)CC)nn3)CC2)n1 (some centres not stated) | · | ? | 50µM | · | · | ·
COc1ccc(Cl)cc1S(=O)(=O)NC(C)C(=O)NCc1ccc2c(c1)OCO2 (configuration not stated) | – | – | – | – | 50µM | –
Cc1c(C2=CCN(S(=O)(=O)c3ccc(Br)cc3)CC2)c2ccccc2n1C | – | 40µM | ? | – | – | –
COc1ccc(NS(=O)(=O)c2ccc3[nH]c4c(c3c2)CCCC4)c(OC)c1 | · | 10µM | ? | · | ? | –
CCN(CC)c1ccc(N2C(=O)c3ccccc3C2=O)cc1 | – | –[12.7 µM] | – | – | – | –
CCOc1cc(C2C(C(N)=O)=C(C)Nc3ncnn32)cc(Br)c1O (configuration not stated) | · | – | – | · | – | –
COc1ccc(SCCN2CCN(CCc3ccccc3)CCC2=O)cc1 | · | · | · | · | – | –
ONC(=Nc1ccccc1Cl)c1c(F)cccc1F | · | · | · | – | – | –
O=c1[nH]c(-c2ccccn2)nc2ccccc12 | -89 | – | 45µM | -91 | 56µM | –
O=C(Nc1nnc(-c2ccncc2)o1)c1ccc(Br)s1 | – | – | 71µM | ? | ? | –
C/C(=N\NC(=O)c1cccc(S(=O)(=O)N2CCCC2)c1)c1cccs1 | – | – | – | – | 56µM | –
SMILES | CtBP-E1A inh | G9a block | BAZ2B inh | Six1-Eya2 blk | JMJD2A Tudor inh | HP1b chromo inh
N#Cc1nc(Nc2cccc(F)c2)nc(NC2CCCC2)n1 | · | · | · | · | – | ·
CN(C)CCOc1cc(Cl)cc(Cl)c1 | – | – | – | – | – | –
COc1cc(/C=C/C=C2/CC/C(=C/C=C/c3ccc(O)c(OC)c3)C2=O)ccc1O | – | · | · | ? | 56µM | ?
COc1ccc(NC(=O)CN2CCCCC2)cc1S(=O)(=O)N1CCCCC1 | – | · | · | – | 2.5µM | ?
COc1ccc(C)cc1N(CC(=O)Nc1ccc2c(c1)OCCO2)S(C)(=O)=O | · | – | – | – | – | –
CCOC(=O)CNC(=O)c1ccc(OCC(F)(F)F)cc1 | · | – | – | – | – | –
COc1ccc(-c2csc(NC3=NCCCCC3)n2)cc1 | – | – | – | – | – | –
COc1ccc(CN2CCN(C(=O)c3cccs3)CC2)cc1 | – | 10µM | 56µM | – | 1.3µM | ?
CC(C)=C1C(=O)NN(c2ccc(F)c(Cl)c2)C1=O | – | · | ? | – | – | –
Cc1cccc(NC(=S)NC(=O)/C=C/c2ccco2)c1 | – | 25µM | 45µM | – | ? | ?
Cc1cc(/C=N/NC(N)=S)c(O)c(/C=N/NC(N)=S)c1 | -92 | – | 3.2µM | -87 | 13µM | –
CCOC(=O)N1CCN(CC(=O)Nc2nc3ccccc3s2)CC1 | – | · | – | – | ? | –
COC(=O)Nc1ccc(S(=O)(=O)N2CCCCC2)cc1 | – | – | – | – | – | –
O=C(Nc1ccc(Br)cc1F)c1ccc2c(c1)OCCO2 | – | 50µM | – | – | – | –
CCOC(=O)CC1=C(C(=O)OCC)C(c2ccc(C)o2)C(C#N)=C(N)O1 (configuration not stated) | – | 25.1µM | – | – | –[11.4 µM] | –
NC(=O)N/N=C/c1coc2ccc3ccccc3c2c1=O | – | – | – | – | – | –
O=C(O)c1cc(N/N=C/c2ccc(-c3ccccc3)cc2)ccc1Cl | · | –[0.501 µM] | ? | – | 31.6µM | –
O=C1CSC(c2ccc(Cl)cc2)N1C1CCCCC1 (configuration not stated) | – | – | – | – | – | –
COCCn1c(=S)[nH]c2cc(C(=O)N3CCN(Cc4ccccc4)CC3)ccc2c1=O | · | · | · | · | – | –
COc1ccc(-n2c(C)c([N+](=O)[O-])c3ccc(O)c(CN4CCCCC4)c32)cc1 | – | 25µM | ? | – | ? | ?
NNC(=O)CNC(=O)CNS(=O)(=O)c1ccccc1 | · | – | – | – | –[11.4 µM] | –
C#CCOCCOCCOCCNc1nc(N2CCN(C(=O)C([C@@H](C)CC)n3cc(C(N)COC(=O)C(F)(F)F)nn3)CC2)nc(N2CCN(C(=O)[C@H](Cc3cc4ccccc4[nH]3)n3cc(C(N)CO)nn3)CC2)n1 (some centres not stated) | – | · | · | ? | 50µM | –
S=c1[nH]c(-c2ccccc2)cn1/N=C/c1cccnc1 | – | 2.51µM | – | – | 0.794µM | –
Cc1cc2c(cc1C)-n1nnnc1C(N1CCN(c3ccccn3)CC1)C(c1ccc3c(c1)OCO3)=N2 (configuration not stated) | – | · | · | – | · | ·
COc1cc(NC(=O)CNC(c2ccccc2)c2ccccc2)cc(OC)c1OC | – | – | – | – | – | –
COc1ccc(-c2n[nH]c(=S)n2Cc2ccco2)cc1 | – | ? | – | – | 14.1µM | –
Cn1c(=O)oc2cc(S(=O)(=O)NC(Cc3ccccc3)C(=O)Nc3ccc(F)c(Cl)c3)ccc21 (configuration not stated) | · | – | – | · | – | –
CCOc1ccc(/C=C2\SC(=S)N(Nc3ccccc3)C2=O)cc1OC | · | 7.1µM | ? | – | ? | –
